Measured values from PubChem BioAssay AID1851 (National Center for Advancing Translational Sciences (NCATS), 2009).
The whole screen tested about 16,000 compounds, of which about 5,800 (36%) were called active. Inconclusive results (about 23%) are left out. The list shows a part of the results. A number with no mark means an inactive call. Calls come from the whole dose curve; as a rule, active = well fitted curve in the direction sought with a large enough effect; inconclusive = small, poorly fitted or top-dose-only effect, or effect the other way; inactive = no such curve, though single readings can be large or run the other way.

Each compound was assayed against Cytochrome P450 2C19 (Homo sapiens) (UniProt P33261) (assay: Cytochrome panel assay with activity outcomes). Settings: recombinant CYP, pro-luciferin dealkylation, luminescence, p450-cyp2c19; series mostly up to 57.1 µM.
Sequence of Cytochrome P450 2C19 (Homo sapiens) (P33261 whole entry, looked up): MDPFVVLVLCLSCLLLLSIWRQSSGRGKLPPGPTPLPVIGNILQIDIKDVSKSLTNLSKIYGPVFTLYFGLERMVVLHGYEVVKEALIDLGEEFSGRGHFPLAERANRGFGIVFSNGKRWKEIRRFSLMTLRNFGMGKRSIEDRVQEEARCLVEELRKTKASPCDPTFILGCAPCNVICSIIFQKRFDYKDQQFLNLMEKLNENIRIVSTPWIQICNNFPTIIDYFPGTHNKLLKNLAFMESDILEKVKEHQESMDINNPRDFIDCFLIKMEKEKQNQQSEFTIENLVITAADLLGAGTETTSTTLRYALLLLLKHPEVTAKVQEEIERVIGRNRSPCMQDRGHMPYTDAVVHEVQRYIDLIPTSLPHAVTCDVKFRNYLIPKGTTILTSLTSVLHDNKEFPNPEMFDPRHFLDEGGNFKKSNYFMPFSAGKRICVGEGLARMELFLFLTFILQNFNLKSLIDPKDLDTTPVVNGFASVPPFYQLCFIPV
% is set by controls: 0 for no effect and ±100 for the full control effect.

SMILES | AC50 | activity, negative = inhibition
COc1ccccc1CN1CC2(CCN(C(=O)c3ccncc3)CC2)C1 | inactive | –
Cc1cc(N)c2ccccc2[n+]1CCCCCCCCCC[n+]1c(C)cc(N)c2ccccc21 | inactive | –
CO/N=C\[C@@H](NS(=O)(=O)c1ccc(C)cc1)[C@H](C)/C=C\CC(=O)OC | 3.16 µM (active) | –
N=C1CCC[C@@H]1C(=S)SCCC(N)=O | – | -14.4% [at 11.4 µM]
O=[N+]([O-])c1ccc(Cl)c(/C=N/N2CCN(Cc3ccccc3Cl)CC2)c1 | 3.98 µM (active) | –
Cc1ccc(Sc2nc(C)cc(C)c2S(C)(=O)=O)cc1 | 3.16 µM (active) | –
CCCC[C@@H]1C[C@H]1C(NC(=O)c1ccc(-c2ccccc2)cc1)c1ccc(-c2ccccc2)cc1 (stereo partly specified) | inactive | –
CC(C)(CO)[C@H](O)C(=O)NCCCO | – | -17.6% [at 25.6 µM]
COc1ccc(/C=C2\SC(=O)N(CCNC(=O)C3CC(=O)N(c4ccccc4)C3)C2=O)cc1 (stereo unspecified) | 14.1 µM (active) | –
O=c1n(CCCN2CCN(c3cccc(Cl)c3)CC2)nc2ccccn12 | inactive | –
O=C(O)c1cc2cc(OCc3ccccc3)ccc2[nH]1 | inactive | –
CN1CCN(c2ncncc2-c2cccnc2)CC1 | inactive | –
Cc1[nH]nc(-c2ccc(OCc3cnn(-c4ccccc4)c3)cc2O)c1Oc1ccccc1F | 1.78 µM (active) | –
CO[C@H]1COC(=O)[C@H](C)COC(=O)[C@@H](Cc2ccccc2)NC(=O)C/C=C\[C@H]1C | – | -17.9% [at 11.4 µM]
Cc1cccc(CNc2nc(-c3cccnc3)nc3ccccc23)c1 | 10 µM (active) | –
c1csc(CNc2ncncc2-c2ccc3c(c2)OCO3)c1 | 0.794 µM (active) | –
c1ccc(C(c2ccccc2)N2CCC3(CCNCC3)CC2)cc1 | 3.98 µM (active) | –
COc1ccccc1C(=O)Nc1cc2c(ccc3ccccc32)oc1=O | inactive | –
COc1cc2nc(N3CCN(C(=O)[C@@H]4CCCO4)CC3)nc(N)c2cc1OC | – | 20.7% [at 25.6 µM]

SMILES | AC50 | activity, negative = inhibition
O=C(Nc1ccc2oc(-c3ccccc3F)nc2c1)c1ccc2c(c1)OCCO2 | 3.98 µM (active) | –
C[C@H](Nc1ncnc2sc3c(c12)CCC3)C(=O)O | inactive | –
CC(C)(C)NC(=O)CSC(=Nc1ccc(F)cc1)NC#N | 2.82 µM (active) | –
O=C(c1cc(-c2cccs2)on1)N1CCN(c2ccc(F)cc2)CC1 | 1.41 µM (active) | –
CC(Oc1ccc(Cl)cc1)C(=O)/C=C/N(C)C (stereo unspecified) | 7.94 µM (active) | –
O=C(O)c1cccc(N2CCCC2=O)c1 | 31.6 µM (active) | –
CC[C@H]1CN(C)[C@H]2Cc3c([nH]c4ccccc34)C(=O)C[C@H]1[C@H]2C(=O)OC | – | 22.2% [at 11.4 µM]
CC1CCN(CC(=O)N2c3ccccc3Sc3cc4ccccc4cc32)CC1 | 3.16 µM (active) | –
CN=c1nc(-c2ccccc2)n(-c2ccccc2)s1 | 3.16 µM (active) | –
Cc1ccc(N(Cc2ccc([N+](=O)[O-])cc2)C(=O)c2ccco2)cc1 | 10 µM (active) | –
Clc1ccc(-c2noc(CN3CCCCC3)n2)cc1 | 1.58 µM (active) | –
C[N+](C)([O-])CCC=C1c2ccccc2CCc2ccccc21 | 0.398 µM (active) | –
O=C(O)[C@@H]1[C@@H](C(=O)O)[C@]23C[C@@]2(C(=O)O)[C@]2(C(=O)O)CCC3=C3CCCC312 | – | 37.4% [at 11.4 µM]
CC(C)[C@](N)(C(=O)O)c1ccccc1 | – | 11.6% [at 11.4 µM]
O=c1[nH]c(SCc2ccccc2[N+](=O)[O-])nc2nc[nH]c12 | – | 23.8% [at 11.4 µM]
CN(C)CCN1C(=O)C(O)=C(C(=O)c2cc3ccccc3o2)C1c1ccccn1 (stereo unspecified) | inactive | –
COc1ccc([C@@H]2CC(=O)c3c(O)cc(O[C@H]4O[C@@H](CO[C@H]5O[C@@H](C)[C@@H](O)[C@@H](O)[C@@H]5O)[C@@H](O)[C@@H](O)[C@@H]4O)cc3O2)cc1O | inactive | –
CCn1c(-c2nonc2NC(=O)c2ccccc2)nc2ccccc21 | 1.58 µM (active) | –
CN1CCN(c2ncc3ncc(=O)n(Cc4ccc(F)cc4)c3n2)CC1 | inactive | –

SMILES | AC50 | activity, negative = inhibition
CNc1ncncc1-c1ccccc1C | inactive | –
COc1ccc(CCn2c3c(c(=O)[nH]c2=O)C(NC(=O)c2cccs2)(C(F)(F)F)C(=O)N3)cc1OC (stereo unspecified) | inactive | –
CC1(C)[C@@H]2CC[C@@]1(CS(=O)(=O)Nc1ccccc1)C(=O)C2 | 2 µM (active) | –
CCCCn1nnnc1SCC(=O)c1cc(Cl)ccc1OC | 0.0708 µM (active) | –
COCc1cc(=O)[nH]c2cc(NC(=O)C(F)(F)F)c(C)cc12 | inactive | –
N#Cc1c(NC(=O)CCN2C(=O)c3ccccc3C2=O)oc(-c2ccccc2)c1-c1ccccc1 | 3.16 µM (active) | –
Oc1ccc2ccccc2c1Cc1c(O)ccc2ccccc12 | 0.316 µM (active) | –
O=C1C2=C(NC(=S)NC2c2ccc(Cl)cc2)NC(c2ccc(Cl)cc2)N1c1ccc(Cl)cc1 (stereo unspecified) | 2.24 µM (active) | –
O=C(Cc1ccccc1I)Nc1ccccc1 | 6.31 µM (active) | –
COC(=O)[C@@H]1CC[C@H](C)[C@@H](c2ccc(C)cc2)N1C(=O)c1ccc(/C=N\O[C@@H](C)CN2CCCCc3nc(C)c(C)cc32)cc1 | – | -15.5% [at 11.4 µM]
COCC(=O)Nc1c(I)c(C(=O)NC[C@@H](O)CO)c(I)c(C(=O)N(C)C[C@@H](O)CO)c1I | inactive | –
CC(C)OC(=O)C(C#N)c1nc2ccccc2nc1N1CCN(Cc2ccccc2)CC1 (stereo unspecified) | 0.00562 µM (active) | –
CCOc1ccc(C2C(C(=O)O)c3ccccc3C(=O)N2CCN2CCOCC2)cc1 (stereo unspecified) | inactive | –
CC(C)(C)c1cc2cccnc2n1Cc1ccccc1 | 10 µM (active) | –
c1ccc2nc(C3=NCCN3)ccc2c1 | inactive | –
CCC/C=C(\CCC)C(NP(=O)(c1ccccc1)c1ccccc1)c1ccc(-c2ccccc2)cc1 (stereo unspecified) | 7.94 µM (active) | –
CC(C)Cn1cnc2c(Sc3c([N+](=O)[O-])ncn3C)nc(N)nc21 | – | 17.8% [at 11.4 µM]
NN(CC(=O)O)CC(=O)O | – | 14.5% [at 11.4 µM]
